Sampled rows, rich in hits. Any-hit rate of the full collection: about 4.7%.
TRHR agonist – TRH receptor (human) agonism; P34981; TRHR cells, calcium flux fluo-8, FDSS agonist mode; activation, % at 2 µM; 360,000 compounds, 0.18% hits; AID 493084; further: 0% is about no effect
Target sequence (P34981 whole entry, looked up): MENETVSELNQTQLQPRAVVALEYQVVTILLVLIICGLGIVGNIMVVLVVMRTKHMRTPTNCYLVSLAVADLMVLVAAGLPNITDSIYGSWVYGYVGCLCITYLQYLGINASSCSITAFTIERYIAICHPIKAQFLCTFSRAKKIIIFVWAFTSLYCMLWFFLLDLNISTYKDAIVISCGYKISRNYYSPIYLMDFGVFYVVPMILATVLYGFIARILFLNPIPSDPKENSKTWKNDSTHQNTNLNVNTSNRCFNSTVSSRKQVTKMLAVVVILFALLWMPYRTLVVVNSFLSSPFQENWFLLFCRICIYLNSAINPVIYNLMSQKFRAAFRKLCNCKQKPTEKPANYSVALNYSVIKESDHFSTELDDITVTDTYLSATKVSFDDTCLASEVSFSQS
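Agonist-mode FDSS calcium read (Ex 480/Em 530, 1 s cycles) in 1536-well TRHR cells with fluo-8 dye, after 10-cycle baseline and 23 nL compound addition; TRH at EC20 (10 nM final) added afterwards for the enhancer phase.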
D1 PAM – human D1 dopamine receptor positive modulation | P21728 | HEK293 TREx D1 cells, calcium flux, dopamine EC20 potentiation | 360,000 compounds, 0.036% hits | AID 504651 | potentiation, % at 10 µM; in the data active means potentiation above about 30%; further: 0% is about no effect
TRHR enhancer – allosterically enhances the human TRH receptor; P34981; TRHR cells, fluo-8 calcium fluorescence, EC20 TRH enhancement; enhancement, % at 2 µM; 360,000 compounds, 0.66% hits; in the data active means enhancement above about 30%; further: 0% is about no effect
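TRHR-expressing cells loaded with fluo-8 calcium dye were read kinetically (ex 480/em 530) during compound addition, then stimulated with an EC20 of TRH (10 nM final). Enhancement of the Gq-mediated intracellular calcium response was scored.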
D1 agonist – activates the human D1 dopamine receptor. HEK293 T-REx D1 cells, calcium flux, agonist mode. activation, % at 2 µM. 360,000 compounds, 1% hits; further: 0% is about no effect
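Tetracycline-induced HEK293 TREx D1 cells, force-coupled to calcium signalling, were dye-loaded with a no-wash calcium kit. Compound was pin-added after a 10 s baseline. Fluorescence was read kinetically at 1 cycle/s for 180 s, with calcium rises flagged as agonism.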
D1 antag – human D1 dopamine receptor antagonism; HEK293 TREx D1 cells, calcium flux, dopamine EC80; hits give low values; activity change, negative = inhibition, % at 10 µM; 360,000 compounds, 3.2% hits; P21728; AID 504652; in the data active means activity change below about -30%; further: on the % scale 0 is the no-effect control and ±100 the full control effect
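Tetracycline-induced HEK293 Trex D1 cells, force-coupled to calcium, dye-loaded; compounds added and read 180 s, then EC80 dopamine added and calcium flux tracked kinetically another 180 s.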
* hit, by the source's call; . = no result shown. Unless noted, no stated cut-off is given here; in the data, active means activation above about 30%; inactive means the rest.

SMILES	TRHR agonist	D1 PAM	TRHR enhancer	D1 agonist	D1 antag
CC1CC(Nc2ccccc2)c2ccccc2N1C(=O)c1ccncc1 (configuration not stated)	0	1	31*	1	1
CCN(CC)S(=O)(=O)c1ccc(NC(=O)Nc2cccc(C(F)(F)F)c2)cc1	2	-1	-2	16	-32*
CCCc1cc(C(=O)Nc2ccc(C(=O)c3ccc(C)cc3)cc2)n(C)n1	1	-14	2	6	-35*
COc1cccc(OC)c1OCCOc1ccc(C(=O)c2ccccc2)cc1	-1	-6	-9	22	-35*
COc1cc(CN(CCc2c(C)[nH]c3ccc(C)cc23)C(=S)NC(C)(C)C)cc(OC)c1OC	1	-9	-5	30*	-25
O=C(NCc1ccco1)/C(=C\c1ccccc1)NC(=O)c1ccccc1	0	.	1	5	5
CCc1ccc(Nc2n[n+](-c3ccccc3)c(-c3ccc(N(CC)CC)cc3)s2)cc1	6	-1	-8	24	-11
COc1ccc(CNCc2ccncc2)c(OC)c1	1	4	-5	6	-10
CCOc1c(Cl)cc(Cl)cc1CNCCSc1nnnn1C	-5	-3	1	4	3
CSC1=NSC2=NC(=O)/C(=C/c3coc4ccc(O)cc4c3=O)C(=N)N12	68*	3	12	168*	1
CCc1ccc(N(C(=O)c2snc(C(N)=O)c2N)C(C(=O)NCC2CCCO2)c2cccs2)cc1 (configuration not stated)	0	-1	-5	-1	25
CCN1CCN(CCCNC(=O)Cn2cc3c(n2)CCCC3)CC1	-1	.	9	-2	6
COc1cccc(CNC(=O)c2cc(S(=O)(=O)N3CCCCC3)cn2C)c1	0	1	-2	8	-4
COc1ccc(C2/C=C\CN(S(=O)(=O)/C=C/c3ccccc3)CC(=O)N2Cc2ccc(F)cc2)cc1 (configuration not stated)	-1	-5	-2	16	-36*
C#CCOCCOCCOCCNc1nc(N2CCOCC2)nc(N2CCN(C(=O)[C@H](CCCCN)n3cc([C@@H](N)C(C)CC)nn3)CC2)n1 (some centres not stated)	1	-3	2	6	-35*
Cc1ccc(NC(=O)c2ccc(F)c(S(=O)(=O)N3CCc4ccccc4C3)c2)cc1F	1	-1	2	4	3
Clc1ccc(-c2csc(=Nc3cccnc3)n2CCCn2ccnc2)cc1Cl	-1	-5	-9	6	13
N#Cc1cc(Cl)c(N2CCOCC2)cc1C#N	1	-2	-3	3	.
Cc1ccc(S(=O)(=O)N(CC(=O)N/N=C/c2cccc(C)c2)c2cccc3cccnc23)cc1	0	-10	-15	3	-30*
COc1cc(CCCN2C(=O)C(=O)NC[C@@H]2C(C)O)cc(OC)c1OC (some centres not stated)	0	-3	0	6	-37*
Cc1ccc(CN(Cc2ccco2)C(=O)c2ccccc2Cl)o1	-1	1	-5	-1	-1
CC(C)CCOc1cccc(OCC(=O)Nc2ccncc2)c1	1	-6	-4	13	-31*
CC(C)c1c(C(=O)N/N=C/c2ccoc2)nnn1-c1nonc1N	0	6	9	16	5
COc1ccc(CCNC(=O)c2nc(SCc3ccccc3F)ncc2Cl)cc1OC	4	3	-3	33*	-3
COc1ccc(NC(=O)Cn2c(C)c3cnn(-c4ccccc4)c(=O)c3c2C)c(OC)c1	-1	1	3	0	4
SMILES	TRHR agonist	D1 PAM	TRHR enhancer	D1 agonist	D1 antag
COc1cccc(CNC(=O)CSc2nc3ccccc3nc2Cc2ccccc2)c1	1	1	-3	3	-4
CCOC(=O)Cc1csc(SCC(=O)NC2CCCCC2)n1	0	-3	10	1	-14
CCCC(=O)N(c1ccc2oc(C)c(C(C)=O)c2c1)S(=O)(=O)c1ccc(C(=O)O)cc1	1	-8	-25	1	-42*
O=C(N/N=C/c1ccco1)c1cc(-c2cccc3ccccc23)n[nH]1	0	2	36*	-2	14
CCCc1cc(C(=O)Nc2cc(Br)ccc2O)no1	0	-4	-5	40*	-15
Cc1cc(-c2nnc(SCC(=O)Nc3cccc(F)c3)n2N)n[nH]1	0	7	5	3	0
Cc1ccc(C(=O)Nc2ccccc2Sc2ccccc2)cc1	0	-6	0	4	-8
Cc1cc2c(s1)c1cnn(Cc3cc(F)ccc3C)c(=O)c1n2C	0	6	-4	2	23
Cc1oc2ccc(O)c(CN(C)Cc3ccccc3)c2c1C(=O)Nc1ccccc1	-1	-4	13	-2	-44*
CN(c1ccc(OCc2ccc([N+](=O)[O-])cc2)cc1)S(=O)(=O)c1ccccc1	2	.	-4	22	-11
COCCNC(=O)CCc1nnc2ccc(N3CCC(C)CC3)nn12	0	-4	31*	1	3
O=S(=O)(c1ccc2c(c1)OCCO2)N1CCN(S(=O)(=O)c2c(Cl)cc(C(F)(F)F)cc2Cl)CC1	-2	2	4	4	-14
Cc1cc(C)nc(/N=C2\NC(=O)CC(C(=O)O)N2c2ccc(Cl)cc2)n1 (configuration not stated)	0	-9	2	-2	-62*
Cc1ccc(NS(=O)(=O)c2ccc(C)c(NC(=O)COc3ccccc3)c2)c(C)c1	-1	-11	1	-2	-46*
Nc1ccc(C(=O)N2CCN(S(=O)(=O)c3ccc(Br)cc3)CC2)cc1[N+](=O)[O-]	0	-4	2	5	-49*
COc1ccc(Cl)cc1NC(=O)CSc1nc2ccccc2nc1N1CCCCC1	-1	-2	4	2	-3
CC(=O)CC1(C)OC(N)=C(C#N)C1(C#N)C#N (configuration not stated)	0	4	9	0	-30*
N#CCCN(Cc1ccccc1)C(=O)c1nccnc1C(=O)O	0	-2	13	0	2
COc1ccc(C(CCN2CCCCC2)c2c(OC)cc(OC)c3c(-c4ccccc4)cc(=O)oc23)cc1 (configuration not stated)	1	-10	5	55*	-43*
COc1cc2c(C(=O)N3CCN(c4cccc(C)c4)C(C)C3)cn(CC(C)C)c(=O)c2cc1OC (configuration not stated)	0	2	2	1	11
Cc1ccc(NC(=O)c2ccccc2-c2ccccc2C(=O)O)cc1	0	-7	-5	0	-16
Cc1nc2nc(SCC(=O)NCCc3ccc(Cl)cc3)nn2c(C)c1Cc1ccccc1	0	1	-5	4	-10
Cc1ccc(Cn2c3ccccc3c3cnn(CC(=O)Nc4cc(Cl)ccc4C)c(=O)c32)cc1	0	-6	45*	2	6
O=c1cc(O)c(-c2ccc(Cl)c(Cl)c2)c(Cl)[nH]1	1	-6	35*	1	1

Source: PubChem BioAssay
